Activity calls are given as the source filed them. Rule for the calls: active = hit-call score of the fitted dose curve at least 0.9, where 1 is the maximum; inactive = score below 0.9.

A short description of assay [1]: BSK_3C_TissueFactor: BioMAP Diversity Plus: 3C Assay for Tissue Factor Biomarker Activity (AID 2282997). The note with it: BioMAP 3C HUVEC, tissue factor biomarker readout; actives raise or lower the signal. An outline of the steps: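 Dosing of human umbilical vein endothelial cells preceded a 24 h incubation. Tissue Factor was then read by ELISA, with increases and decreases both scored relative to DMSO controls.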

The nature of assay [2]: BSK_3C_VCAM1: BioMAP Diversity Plus: 3C Assay for Vascular cell adhesion molecule 1 (VCAM1) Biomarker Activity (AID 2282999). The note with it: BioMAP 3C HUVEC, VCAM1 ELISA, cytokine-stimulated; actives raise or lower the signal. In a few lines:
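Human umbilical vein endothelial cells were dosed with compound for 24 h, after which cell-surface VCAM-1 was quantified by ELISA. Bidirectional curve fitting used DMSO as negative control and activity baseline.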

Read-out in assay [3]: Monokine induced gamma interferon (MIG), CXCL9 (gene 4283)
Put plainly: BSK_3C_MIG: BioMAP Diversity Plus: 3C Assay for Monokine induced gamma interferon (MIG) Biomarker Activity (AID 2283021). The note with it: primary human endothelial cells (HUVEC); actives raise or lower the signal. An outline of the steps: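 Primary human umbilical vein endothelial cells in the 3C system were exposed to chemical for 24 h, after which MIG was quantified by ELISA. Activity was fitted bidirectionally against DMSO as negative control and baseline.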

Read-out in assay [4]: Monokine induced gamma interferon (MIG), CXCL9 (gene 4283)
Put plainly: BSK_BE3C_MIG: BioMAP Diversity Plus: BE3C Assay for Monokine induced gamma interferon (MIG) Biomarker Activity (AID 2283035).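 Note: MIG protein measured by ELISA in BE3C cultures after 24 h of dosing.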 The note with it: primary human bronchial epithelial cells; actives raise or lower the signal. An outline of the steps:
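ELISA read-out of MIG in human lung bronchial epithelial primary cultures, 24 h post-dosing. Bidirectional curve fit vs DMSO baseline.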

Read-out in assay [5]: Transforming growth factor beta 1 (TGFb1), TGFB1 (gene 7040)
Put plainly: BSK_BE3C_TGFb1: BioMAP Diversity Plus: BE3C Assay for Transforming growth factor beta 1 (TGFb1) Biomarker Activity (AID 2283036). Particulars: primary human bronchial epithelial cells; actives raise or lower the signal. An outline of the steps:
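Human primary bronchial epithelial cells (BE3C system) were dosed with chemical and TGF-b1 levels measured by ELISA at 24 h. Activity was fitted bidirectionally relative to DMSO negative control as baseline.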

Read-out in assay [6]: Plasminogen activator inhibitor-1 (PAI1), SERPINE1 (gene 5054)
In words: BSK_BE3C_PAI1: BioMAP Diversity Plus: BE3C Assay for Plasminogen activator inhibitor-1 (PAI1) Biomarker Activity (AID 2283037). The note with it: primary human bronchial epithelial cells; actives raise or lower the signal. An outline of the steps: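 Human primary bronchial epithelial cells were exposed to chemical for 24 h, then PAI-1 was quantified by ELISA. Activity was fitted bidirectionally relative to the DMSO negative control baseline.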

Read-out in assay [7]: urokinase plasminogen activator (uPA), PLAU (gene 5328)
Put plainly: BSK_BE3C_uPA: BioMAP Diversity Plus: BE3C Assay for urokinase plasminogen activator (uPA) Biomarker Activity (AID 2283038).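 Note: uPA protein level quantified by ELISA in cell cultures; uPA read one day after compound addition.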 Particulars: primary human bronchial epithelial cells; actives raise or lower the signal. An outline of the steps:
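ELISA for uPA on human primary bronchial epithelial cultures 24 h post-treatment, gain or loss against DMSO. Parallel SRB staining (0.1% after 10% TCA fixation, 560 nm) assessed overt cytotoxicity.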

Read-out in assay [8]: Tissue plasminogen activator (tPA), PLAT (gene 5327)
In words: BSK_BE3C_tPA: BioMAP Diversity Plus: BE3C Assay for Tissue plasminogen activator (tPA) Biomarker Activity (AID 2283041).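 Note: tPA level quantified by ELISA one day after compound addition.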 Particulars: primary human bronchial epithelial cells; actives raise or lower the signal. An outline of the steps: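 Human primary bronchial epithelial cells were dosed with chemical and tPA biomarker levels measured by ELISA 24 hours later. Activity was fitted bidirectionally against DMSO as negative control and baseline.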

Read-out in assay [9]: serum amyloid A (SAA), SAA1 (gene 6288)
In words: BSK_CASM3C_SAA: BioMAP Diversity Plus: CASM3C Assay for serum amyloid A (SAA) Biomarker Activity (AID 2283049).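 Note: SAA protein level quantified by ELISA.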 The note with it: primary human coronary artery smooth muscle cells; actives raise or lower the signal.

Read-out in assay [10]: Vascular cell adhesion molecule 1 (VCAM1), VCAM1 (gene 7412)
Put plainly: BSK_CASM3C_VCAM1: BioMAP Diversity Plus: CASM3C Assay for Vascular cell adhesion molecule 1 (VCAM1) Biomarker Activity (AID 2283055).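 Note: VCAM-1 protein level quantified by ELISA on the cells.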 Particulars: primary human coronary artery smooth muscle cells; actives raise or lower the signal.

Read-out in assay [11]: Collagen III, COL3A1 (gene 1281)
In words: BSK_hDFCGF_CollagenIII: BioMAP Diversity Plus: hDFCGF Assay for Collagen III Biomarker Activity (AID 2283056). The note with it: primary human foreskin fibroblasts; actives raise or lower the signal. An outline of the steps:
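ELISA readout of Collagen III in human dermal (foreskin) fibroblasts, taken 24 h post-treatment. Gain or loss relative to DMSO vehicle fitted in both directions.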

Read-out in assay [12]: Macrophage colony-stimulating factor (MCSF), CSF1 (gene 1435)
In words: BSK_hDFCGF_MCSF: BioMAP Diversity Plus: hDFCGF Assay for Macrophage colony-stimulating factor (MCSF) Biomarker Activity (AID 2283060). Particulars: primary human foreskin fibroblasts; actives raise or lower the signal. An outline of the steps:
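M-CSF levels read by ELISA at 24 h post-dosing in human skin fibroblasts. Parallel cultures stained with SRB assessed cytotoxicity at the same time point; response fitted in both directions against the DMSO baseline.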

Read-out in assay [13]: Interleukin-1 alpha (IL1a), IL1A (gene 3552)
In words: BSK_KF3CT_IL1a: BioMAP Diversity Plus: KF3CT Assay for Interleukin-1 alpha (IL1a) Biomarker Activity (AID 2283070). The note with it: primary human keratinocytes with fibroblasts; actives raise or lower the signal. An outline of the steps: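 Human keratinocyte plus foreskin fibroblast primary co-culture, sampled 24 h after chemical dosing. IL-1a measured by ELISA; responses fitted bidirectionally against DMSO baseline (negative control), so gain or loss of signal both count.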

Read-out in assay [14]: TIMP metallopeptidase inhibitor 2 (TIMP2), TIMP2 (gene 7077)
Put plainly: BSK_KF3CT_TIMP2: BioMAP Diversity Plus: KF3CT Assay for TIMP metallopeptidase inhibitor 2 (TIMP2) Biomarker Activity (AID 2283071). Particulars: primary human keratinocytes with fibroblasts; actives raise or lower the signal. An outline of the steps: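 Human primary keratinocyte/foreskin fibroblast co-culture dosed with chemical and sampled at 24 h. TIMP-2 levels quantified by ELISA; bidirectional fitting against DMSO negative control as baseline.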

Read-out in assay [15]: Matrix Metallopeptidase 9 (MMP9), MMP9 (gene 4318)
Put plainly: BSK_KF3CT_MMP9: BioMAP Diversity Plus: KF3CT Assay for Matrix Metallopeptidase 9 (MMP9) Biomarker Activity (AID 2283074).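 For AC50: MMP9 protein level quantified by ELISA in the co-culture.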 The note with it: primary human keratinocytes with fibroblasts; actives raise or lower the signal. In a few lines: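 Keratinocyte plus foreskin fibroblast human primary skin co-culture was dosed with chemical and MMP-9 was quantified by ELISA 24 h later. Bidirectional curve fitting used DMSO as negative control and activity baseline.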

Read-out in assay [16]: Tumor necrosis factor (Homo sapiens) (UniProt P01375)
Put plainly: BSK_LPS_TNFa: BioMAP Diversity Plus: LPS Assay for Tumour Necrosis Factor alpha (TNFa) Biomarker Activity (AID 2283085). Particulars: primary human HUVEC with PBMC; actives raise or lower the signal. An outline of the steps:
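Human umbilical vein endothelial cells co-cultured with PBMC were exposed to test chemical and TNFa measured by ELISA 24 h after dosing. Bidirectional curve fitting was done relative to DMSO as negative control and baseline.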

Read-out in a further assay: CD38, CD38 (gene 952)
In words: BSK_SAg_CD38: BioMAP Diversity Plus: SAg Assay for CD38 Biomarker Activity (AID 2283087). The note with it: primary human HUVEC with PBMC; actives raise or lower the signal. An outline of the steps:
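Fluorescence ELISA of cell-surface CD38 served as the read-out, with either increase or decrease fitted against DMSO controls. Cells were a human umbilical vein endothelium plus PBMC co-culture under SEB/TSST-1 stimulation, measured 24 h after dosing.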

Read-out in a further assay: CD69, CD69 (gene 969)
In words: BSK_SAg_CD69: BioMAP Diversity Plus: SAg Assay for CD69 Biomarker Activity (AID 2283089).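 For AC50: cell surface CD69 protein quantified by ELISA with fluorescence detection.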 The note with it: primary human HUVEC with PBMC; actives raise or lower the signal. An outline of the steps:
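Values derive from bidirectional fitting relative to DMSO vehicle. Cells: umbilical vein endothelium plus peripheral blood mononuclear cells, treated 24 h before fluorescent ELISA for CD69.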

Read-out in assay [17]: E-selectin (Homo sapiens) (UniProt P16581)
In words: BSK_SAg_Eselectin: BioMAP Diversity Plus: SAg Assay for Eselectin Biomarker Activity (AID 2283091). Particulars: primary human HUVEC with PBMC; actives raise or lower the signal. In a few lines: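 Cell-surface E-selectin is read by ELISA at 24 h in the SAg co-culture of HUVEC and PBMC. Curves are fitted in both directions relative to DMSO. Parallel SRB total-protein staining tracks overt toxicity.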

Assay [18] can be described thus: BSK_SAg_PBMCCytotoxicity: PBMC Cytotoxicity Assessment in the BioMAP Diversity Plus: SAg Assay (AID 2283093).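 Note: PBMC viability measured as Alamar Blue reduction fluorescence at 546/580 nm; fitted both ways against DMSO so a hit may be loss or gain of signal.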 Particulars: primary human HUVEC with PBMC. An outline of the steps:
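Human umbilical vein endothelial cells co-cultured with PBMC; PBMC (75,000/well) pre-treated with compound 1 h, then activated with SEB and TSST-1 (20 ng/mL final each) for 90 h. Alamar Blue added 6 h, fluorescence 546/580 nm; bidirectional fit versus DMSO.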

Sequence of E-selectin (Homo sapiens) (P16581 whole entry, looked up): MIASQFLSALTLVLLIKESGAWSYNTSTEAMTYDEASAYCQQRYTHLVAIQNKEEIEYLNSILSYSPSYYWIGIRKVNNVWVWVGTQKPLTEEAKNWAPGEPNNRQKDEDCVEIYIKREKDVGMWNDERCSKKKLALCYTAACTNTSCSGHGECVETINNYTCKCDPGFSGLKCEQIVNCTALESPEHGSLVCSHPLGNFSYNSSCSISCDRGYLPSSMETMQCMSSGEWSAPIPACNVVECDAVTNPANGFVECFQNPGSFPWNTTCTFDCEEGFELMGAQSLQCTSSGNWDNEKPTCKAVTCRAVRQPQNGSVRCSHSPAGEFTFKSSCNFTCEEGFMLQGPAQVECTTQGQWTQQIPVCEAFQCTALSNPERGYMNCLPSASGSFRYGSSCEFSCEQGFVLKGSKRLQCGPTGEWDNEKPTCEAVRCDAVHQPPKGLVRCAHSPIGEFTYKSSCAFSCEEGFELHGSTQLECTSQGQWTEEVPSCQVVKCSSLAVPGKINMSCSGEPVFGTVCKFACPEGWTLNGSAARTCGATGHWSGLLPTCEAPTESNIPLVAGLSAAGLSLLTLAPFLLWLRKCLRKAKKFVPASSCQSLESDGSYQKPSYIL
Sequence of Tumor necrosis factor (Homo sapiens) (P01375 whole entry, looked up): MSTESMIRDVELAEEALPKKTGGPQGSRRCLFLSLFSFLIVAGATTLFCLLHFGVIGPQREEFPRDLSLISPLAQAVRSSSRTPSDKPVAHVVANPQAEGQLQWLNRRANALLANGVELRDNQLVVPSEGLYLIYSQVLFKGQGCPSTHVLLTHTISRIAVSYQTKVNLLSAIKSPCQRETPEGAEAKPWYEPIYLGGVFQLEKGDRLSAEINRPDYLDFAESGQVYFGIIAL

For orientation: AC50 means the midpoint of the concentration-response curve, whichever way the signal moves. Turning to `O=c1c2ccccc2c(=O)c2c1cc(Cl)c1[nH]c3c([nH]c12)c(Cl)cc1c(=O)c2ccccc2c(=O)c13`, the results for the AC50 in [1] and in assay [12] were 15.8 µM (active) and 20 µM (active), respectively. Moreover, the outcome in [2], in [3], in assay [4], in assay [5], in assay [6] and in assay [7] was inactive. The outcome in assay [8], in assay [9], in [10], in [11], in assay [13] and in [14] was inactive. Moreover, the outcome was “inactive” in assay [15]; “inactive” in [16]; “inactive” with CD38, CD38 (gene 952); “inactive” with CD69, CD69 (gene 969); “inactive” in assay [17]; “inactive” in assay [18].
Regarding `O=S(=O)(c1ccccc1)c1ccccc1`, the outcome in [1], in [2], in [3], in assay [4], in [5] and in assay [6] was inactive. For the same molecule, the outcome in [7], in assay [8], in assay [9], in assay [10], in [11] and in assay [12] was inactive. In addition, the outcome was “inactive” in assay [13]; “inactive” in [14]; “inactive” in assay [15]; “inactive” in assay [16]; “inactive” with CD38, CD38 (gene 952); “inactive” with CD69, CD69 (gene 969). Further, the outcome in [17] and in [18] was inactive.
On to `C=CC(=O)OCC(CC)CCCC` (stereo not given), for which the half-maximal activity concentration (AC50) in assay [1] was 28.9 µM (active); in assay [2] it was 20 µM (active); in assay [10] it was 20 µM (active); in [11] it was 20 µM (active); in [12] it was 20 µM (active); in assay [13] it was 6.47 µM (active). Besides, the outcome in assay [3], in assay [4], in assay [5], in [6], in assay [7] and in [8] was inactive. The outcome in assay [9] is “inactive”; in assay [14], “inactive”; in [15] it was “inactive”; in assay [16] it was “inactive”; in the assay with CD38, CD38 (gene 952) it was “inactive”; in the assay with CD69, CD69 (gene 969) it was “inactive”. In addition, the result in assay [17] and in assay [18] was inactive.
Take `CC(C)CCCCCCCOC(=O)c1ccccc1C(=O)OCCCCCCCC(C)C`: the result in assay [1], in assay [2], in assay [3], in assay [4], in [5] and in [6] was inactive. For the same molecule, the outcome in [7], in assay [8], in assay [9], in assay [10], in assay [11] and in assay [12] was inactive. Moreover, the outcome in assay [13] is “inactive”; in assay [14], “inactive”; in assay [15], “inactive”; in [16], “inactive”; with CD38, CD38 (gene 952) it was “inactive”; in the assay with CD69, CD69 (gene 969), “inactive”. For the same molecule, the result in [17] and in [18] was inactive.
With `CC(C)(C)C(O)C(Oc1ccc(-c2ccccc2)cc1)n1cncn1` (stereo not given), the outcome in assay [1], in assay [2], in assay [3], in [4], in [5] and in assay [7] was inactive. The outcome in assay [8] was “inactive”; in [12], “inactive”; in assay [16], “inactive”; in the assay with CD38, CD38 (gene 952) it was “inactive”; in the assay with CD69, CD69 (gene 969), “inactive”; in [17], “inactive”. Further, the outcome in [18] was inactive. Also, the AC50 was 5.39 µM (active) in assay [6]; 20 µM (active) in assay [9]; 30.9 µM (active) in assay [10]; 24.9 µM (active) in assay [11]; 33 µM (active) in assay [13]; 20 µM (active) in assay [14]. Further, the AC50 in [15] was 28 µM (active).
Take `Nc1ccc(-c2ccc(N)c(N)c2)cc1N`: the concentration at half-maximal activity (AC50) is 5.26 µM (active) in [1]; 11.1 µM (active) in assay [6]; 10 µM (active) in [10]; 20 µM (active) in [11]; 16.1 µM (active) in assay [12]; 15.8 µM (active) in assay [13]. Further, the AC50 was 20 µM (active) in assay [14]; 16.1 µM (active) in assay [15]; 12.7 µM (active) with CD69, CD69 (gene 969); 11.7 µM (active) in assay [17]. Moreover, the outcome in assay [2], in assay [3], in assay [4], in [5], in assay [7] and in assay [8] was inactive. Also, the outcome in [9] was “inactive”; in assay [16], “inactive”; with CD38, CD38 (gene 952), “inactive”; in assay [18], “inactive”.

Source of the values: PubChem BioAssay (EPA / NIEHS).
